Vc quorum ag – quorum light induction in luxS cqsA deficient V. cholerae | V. cholerae BH1578 lux reporter, luminescence, 6 h | activation, % at 18.7 µM | hit rate 0.16% among 350,000 | AID 588436; in the data active = activation mostly above about 9.7%, no sharp cut-off
CCHFV vOTU inh – CCHFV vOTU protease inhibition | inhibition, % at 11.5 µM | Pep-AMC fluorescence | hit rate 0.55% among 370,000 | AID 651958; in the data active = inhibition above about 30%
MazEF act – activators of E. coli MazEF toxin-antitoxin RNase; P0AE70; FAM/BHQ RNA-DNA oligo cleavage fluorescence, 5 h; activation, % at 20 µM; hit rate 0.32% among 350,000; in the data active = activation above about 50%
Target sequence (P0AE70 whole entry, looked up): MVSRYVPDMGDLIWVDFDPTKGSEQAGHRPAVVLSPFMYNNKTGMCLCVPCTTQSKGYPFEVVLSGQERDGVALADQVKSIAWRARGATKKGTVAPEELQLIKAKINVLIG
Y pestis TopoI – blocks Yersinia pestis topoisomerase I activity | AID 504884 | Y. pestis Topo-I cleavage product accumulation, plate reader | hit rate 0.064% among 360,000 | activity, % at 10 µM; in the data active = activity above about 50%, passing the limit was not always enough
PrPC surface inh – reduces human prion protein on the cell surface. inhibition, % at 13.8 µM. hit rate 0.43% among 370,000. cell surface PrPC, TR-FRET read-out. AID 720596; in the data active = inhibition above about 24%
DUSP3 inh – inhibitors of human VHR1 phosphatase (DUSP3); recombinant VHR phosphatase, pNPP absorbance; inhibition, % at 13.3 µM; hit rate 0.52% among 290,000; AID 1654; P51452; in the data active = inhibition above about 50%
Target sequence (P51452 whole entry, looked up): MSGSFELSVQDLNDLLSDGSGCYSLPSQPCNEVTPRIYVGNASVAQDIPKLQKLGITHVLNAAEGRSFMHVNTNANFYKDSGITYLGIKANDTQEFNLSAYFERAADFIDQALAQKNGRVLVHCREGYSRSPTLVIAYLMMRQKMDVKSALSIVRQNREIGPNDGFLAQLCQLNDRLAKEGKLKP
Numbers stand for hits; n = inactive; x = no result given; + = active, no number; ! = a repeat was not active. This is a sample that favours compounds with a hit; in the whole collection about 1.8% have one here.

SMILES	Vc quorum ag	CCHFV vOTU inh	MazEF act	Y pestis TopoI	PrPC surface inh	DUSP3 inh
CCCCC1=CC2=C(c3ccco3)C(=O)C(C)(OC(=O)c3ccc(OC)cc3)C(=O)C2=CN1Cc1ccccc1 (centres undefined)	n	n	n	n	31	n
CCCNC(=O)Cn1c(=O)/c(=C\c2ccc(-c3ccc([N+](=O)[O-])cc3)o2)s/c1=C\C(=O)C(C)(C)C	n	x	86	n	x	n
COc1cc2c(cc1OC)C(c1cccc(F)c1)CC(=O)N2 (centres undefined)	n	n	n	n	n	51.0
C=CCN(CC#CC(=C)C)Cc1ccccc1	x	n	x	x	n	x
Cc1ccc(N2C(=O)C3Sc4[nH]c(=O)sc4C(c4ccccc4)C3C2=O)cc1 (centres undefined)	+	n	n	n	n	n
CC[n+]1c(/C=C/C=C/N(C(C)=O)c2ccccc2)sc2ccccc21	n	n	154	n	n	n
CC(=O)N1CCN(c2cc(-c3ccco3)nc3cc(-c4ccccc4)nn23)CC1	x	x	x	x	n	x
Cc1ccc(OCCn2cc(/C=C(\C#N)C(=O)NCC3CCCO3)c3ccccc32)cc1 (centres undefined)	n	n	57	n	n	n
COC(=O)C(Cc1ccccc1)NC(=O)c1ccc(NS(=O)(=O)c2ccc3[nH]c(=O)[nH]c3c2)cc1 (centres undefined)	n	n	n	n	n	x
O=[N+]([O-])c1ccc(/C=C/c2ccc3ccccc3n2)cc1	n	n	n	n	n	n
CCOc1ccccc1N(C)C(=O)c1cn(CC)c(=O)c2cc(OC)c(OC)cc12	n	n	n	n	n	n
Nc1nc2c(c(=O)[nH]1)C(c1ccccc1)C1=C(N2)c2ccccc2C1=O (centres undefined)	n	n	n	n	n	n
Oc1ccc(/C=N/NC(=S)Nc2cccnc2)c(O)c1O	n	n	60	n	n	n
NNC(=O)c1ccccc1OCCOc1ccccc1	n	n	n	n	n	55
COC(=O)/C=c1/s/c(=C(/C#N)C(=O)N2CCOCC2)n(-c2ccccc2)c1=O	n	n	n	n	n	n
NC(=O)N/N=C/c1ccc(-c2ccc([N+](=O)[O-])cc2)o1	n	n	n	n	n	n
Nc1c(C(=O)NC2CCCC2)sc2nc(-c3cccs3)ccc12	n	n	52	n	n	n
Cc1cc(/C=C2\C(=O)NC(=O)N(c3cccc(Br)c3)C2=O)c(C)n1C	n	n	230	n	n	n
COc1ccc(C(=O)c2c(C)oc3ccc(O)cc23)c(OC)c1	n	n	n	n	n	58
COc1ccc(C(=O)NCCNC(=O)c2cnccn2)cc1OC	n	n	n	n	n	52.0
CCOC(=O)[C@]12CCCC=C1N(Cc1ccc(OC)cc1)C(=O)[C@@H]2CC(=O)N1CCCCC1	x	n	x	x	n	x
Fc1ccccc1-n1c(-c2ccc3ccccc3n2)n[nH]c1=S	n	n	n	n	n	53
Cc1ccc(C)c(CSc2nnc([C@@H](N)C(C)C)o2)c1	n	n	n	90	n	n
CC1Cc2ccccc2N1C(=O)COC(=O)c1ccco1 (centres undefined)	n	n	n	n	n	x
COc1cc2c(C#N)c(N3CCCC3)nc(N)c2c(N)n1	n	n	90!	n	n	n
SMILES	Vc quorum ag	CCHFV vOTU inh	MazEF act	Y pestis TopoI	PrPC surface inh	DUSP3 inh
COc1ccc(S(=O)(=O)N2CCOCC2)cc1NC(=O)CSc1ccccc1	n	n	n	n	n	n
O=C(CCn1nnc2ccccc21)N1CCN(c2ccccc2F)CC1	x	n	x	x	n	x
COc1ccc2nc(N3CCCC3)c(C#N)cc2c1	n	n	70	n	n	n
O=C(CC1SC(=O)N(Cc2ccccc2)C1=O)Nc1nccs1 (centres undefined)	n	n	n	n	n	53
O=C1C=C(c2c(O)ccc3ccccc23)c2ccccc2C1=O	x	n	80	n	n	x
Cc1ccc(C(=O)Nc2cccc(-c3cnc4ccccc4n3)c2)cc1	n	n	n	n	n	n
CC(C)NC(=O)COc1coc(CN2CCN(Cc3ccccc3)CC2)cc1=O	n	n	n	n	n	53
Cc1ccc(NS(=O)(=O)c2c(C)ccc3nsnc23)c([N+](=O)[O-])c1	n	n	n	n	n	n
Cc1nn(CCC(=O)NNC(=O)Nc2ccccc2)c(C)c1[N+](=O)[O-]	x	n	x	x	n	x
Cc1nc(Nc2nc(CSc3ccc(Cl)cc3)cc(=O)[nH]2)nc2ccccc12	n	n	n	n	n	n
COc1ccc(-c2nc(CS(=O)CC(=O)NCCCN3CCCC3)c(C)o2)cc1OC (centres undefined)	n	n	n	n	n	n
COC(=O)C1CN(Cc2ccc(F)cc2)CCS(=O)(=O)N1Cc1cn(Cc2ccc(C)cc2)nn1 (centres undefined)	x	n	x	x	n	x
Oc1ccccc1Nc1nc(NCc2ccccc2)c2ccccc2n1	n	n	57	n	n	n
O=S(=O)(c1ccc(Cl)s1)N1CCC(c2nc3ccccc3o2)CC1	x	n	x	x	n	x
Oc1sc(C=Nc2ccccc2)c2ccccc12	n	n	140	n	n	n
Oc1ccc2ccccc2c1C=Nc1cc(C(F)(F)F)ccc1N1CCCC1	n	n	+	n	n	n
Cc1cc(NC(=O)c2cccc(Oc3ccccc3)c2)n[nH]1	n	n	n	n	n	n
CC(C)OC(=O)CCC(=O)Nc1nc2ccccc2s1	n	n	n	n	n	52
O=C(NCc1ccccc1)C1CC(=O)N(C2CCCCCC2)C1 (centres undefined)	n	n	n	n	n	n
CC(=O)Nc1cc2c3c(c1)CCN3C(=O)CC2	n	n	n	n	n	56
O=C1O[C@@H](c2ccc(O)cc2)Cc2cccc(O)c21	n	n	n	n	n	x
C=CCn1c(SCC(=O)N2CCOCC2)nc2sc(C)c(C)c2c1=O	n	n	n	n	n	51
Cc1c(-c2ccc(/C=N/NC(=O)C(=O)Nc3ccccc3F)o2)cccc1[N+](=O)[O-]	n	n	n	n	n	n
CC(=O)c1sc2nc(CSc3nnnn3-c3ccccc3)[nH]c(=O)c2c1C	n	n	n	n	n	n
O=C(CCN1C(=O)/C(=C/c2ccccc2)SC1=S)NNC(=O)c1ccncc1	n	n	135	n	n	n
CN1/C(=C/C(=O)c2ccc(Cl)cc2)Sc2cc3c(cc21)OCO3	n	n	431	n	n	n
Cc1cc(/C=C2\C(=O)NC(=O)N(c3ccc(Br)cc3)C2=O)c(C)n1C	n	n	87	n	n	n
Cc1ccc(-n2c(Cc3cccs3)nnc2SCC(=O)Nc2ccccc2-c2ccccc2)cc1	x	n	x	x	n	x
CCCCn1ccnc1C	n	n	n	n	n	58.2

High-throughput results: PubChem BioAssay, several laboratories
